The record followed here is PubChem BioAssay.

Results filed as inconclusive are left out. Activity calls are given as the source filed them.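 How the source made its calls: active means cell viability at or below a set limit in both duplicate runs, the limit being the all-compound median minus 4 SD (cut at about 23% in these data, passing the limit was not always enough); inconclusive means no clear call, values can overlap the other calls; inactive means the rest.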

The nature of this experiment: viability of HCT116 without oncogenic beta-catenin – human colon tumor cells, pilot screen (AID 823).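 Further: 0% = wells killed by 20 µM Hyamine and 100% = untreated DMSO cell wells.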 To be noted: HCT116 beta-catenin knockout viability, CellTiter-Glo, 60 h; at 10 µM; stronger effect = lower value.
With `COc1ccc(C/C(O)=C(\C#N)c2nc3ccccc3[nH]2)cc1OC`, the viability was 90.7% (inactive).
Next, `O=C(NCCN1C(=O)C2C3C=CC(C3)C2C1=O)Nc1cccnc1` (centres undefined): 96.7% (inactive); `CN(C)C(=O)c1nnc(Cc2ccc(Cl)cc2)o1`: 98.5% (inactive); `C=CCOC(=O)C1CC=CCC1C(=O)Oc1ccc(F)cc1F` (centres undefined): 100% (inactive).
Next, `Cc1nnc(SCC(=O)N2CCOCC2)n1C`: 106% (inactive); `Cc1cc(NCc2ccc3c(c2)OCO3)n2nc(C)nc2n1`: 94.4% (inactive); `Cc1ccc(-c2nn3c(C)nnc3s2)cc1NC(=O)c1ccco1`: 113% (inactive).
Next, `CN1CCCN(Cc2ccccc2C(F)(F)F)CC1`: 97.6% (inactive); `CCOc1ccccc1N1CCN(C(=O)c2cc(C)oc2C)CC1`: 89.2% (inactive); `CC(CCc1ccco1)NC(=O)Cn1nc(Cc2ccncc2)c2ccccc2c1=O` (centres undefined): 89.4% (inactive).
Consider `CNC(=O)c1ccsc1NC(=O)c1ccc(Cl)s1`, for which the viability is 103% (inactive).
To `O=C(O)c1ccc(CSc2nnc(-c3ccco3)o2)cc1` belongs 108% (inactive); to `CCN1C(=O)CSc2ccc(C(=O)OC)cc21`, 95.6% (inactive).
Turning to `CCOc1ccc(Oc2nc(NCC(C)C)nc(OC)n2)nn1`, the viability is 94.8% (inactive).
